# According to PubChem BioAssay AID1347426 (Functional Genomics Laboratory (NCATS/FGL), 2020):
# In all, about 31,000 sequences went through this assay and about 1,400 (4.5%) were called active. The entries come from a sample that favours actives as a whole. Unmarked numbers belong to inactive results.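 Rule for the calls: active = median seed-adjusted z-score above 1 or below -1; inactive = the rest.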
# Test: Novel Modifiers of Survival Motor Neuron (SMN) Protein: Gene Identification via Genome-wide siRNA Screen;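 note: luminescence tracks full-length SMN protein made from the SMN2 reporter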
# Conditions: HEK293T SMN2-luciferase reporter, siRNA knockdown, 72 h; actives lie on both sides
# Summary of the method: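 Genome-wide siRNA screen (10418 genes, 3 siRNAs each, 1 pmol per well) by reverse transfection in HEK293T cells stably carrying an SMN2-luciferase reporter; luminescence after 72 hours, normalized to negative-control siRNA, log10-transformed, MAD-scored.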
row,Sequence,median seed-adjusted z-score
1,GCUGGUUACUUAUCACCAATT against TPH1,-0.055
2,ACAACAUGAAGGUCCUCUATT against THY1,-1.1 (active)
3,GAUGCGAUAUUAAUGGGAATT against SMYD4,0.272
4,GGAGAGCUGUGAAAAGUCATT against CCR8,-0.206
5,GUACAAUACAAACACUUAATT against ORC4L,-0.286
6,GAGCUGUAUUUCUAUGUCATT against PLXNA3,0.255
7,GAACUAGGAUUUCAUAGCATT against LGR5,0
8,GGAUCUUCCUUAUUACUCUTT against UBE4A,-0.285
9,GAGUUUCUGUCCAAACUGATT against IL17RA,-1.29 (active)
10,CCAGCACGUUGGAAGACCATT against ZNF808,0.138
11,GGUCAUUGCCCGAACAAUATT against BNC1,-0.631
12,CCAAUAUUCGACUUGCGUATT against XPO1,1.12 (active)
13,GCAACACCAUCGUCUGUGATT against P2RY13,-0.0427
14,GUGGUCACUUGGUUCCAGATT against LBX2,0.538
15,GCAGCAUGCUACAACCAAATT against RNF25,-0.0826
16,GGCGAGGCUUUAUAGUUGATT against ZNF589,-0.0897
17,CCAAAAUUGAAGUAAUAGATT against GTF2E2,-1.32 (active)
18,AGAGACCCAUGGGAACAAATT against SIGMAR1,-1.4 (active)
19,GGUUGGUGAUGUCAAGUAUTT against CDKL2,-0.293
20,GCAGACAAGUCAACCGUGATT against FRK,-0.14
21,CAUUCACUGAGGCGACAGATT against ABCA9,-0.139
22,GGACAAAGUCUUAACAAAATT against SLC30A10,0.523
23,AGCCCUCUUCUGACACUAATT against SERPINH1,0.186
24,AAAUGGAUGAGUUGCAAUUTT against PITX1,0
25,CCUACUAUGAUGUUAGUAATT against SCGN,-0.0164
26,CGGCCUAACUUUCAAGACATT against SDK2,0.908
27,UCCCAGUGAUUAUACGUUATT against ARPC4,-0.211

row,Sequence,median seed-adjusted z-score
1,CCUUUACUUUCUAUAGAAATT against ZNF573,-0.169
2,GGCCGAGUGUACUACUUCATT against PIN1,0.156
3,GCUGCUCACUGUUUCAUGATT against PRSS36,0.589
4,GAAGCAGUGCCAAUGAACATT against TCEB2,1.28 (active)
5,GCAUGAUCUAGAUCGAGUATT against UQCRFS1,-1.28 (active)
6,UGCUAGUCCUGGGAACAGATT against PPM1J,-0.901
7,CCAACGAGCGAGCAGCUUATT against BARX1,1.63 (active)
8,GGUUCACGGCUAAAGCAAUTT against DGCR8,-0.266
9,GGAAAGGAAUGGUCACGAATT against ZNF321,-0.642
10,GGAGGGACAAGAUCAACAATT against USF2,0.352
11,GCCGGUAUGUGAAGGAGAATT against CLK3,-1.11 (active)
12,GACAGAUGACUGAUCCUAATT against PSMD13,0.58
13,CGAUUUAUCCGAUGCCCUUTT against CD99,0
14,CCAUCAACAUCGCCCUGAATT against PLOD1,0.481
15,GAGCUAUAGUAAUUGCUCUTT against MIF4GD,0.373
16,CCAACAAGCUGUCUCCCUATT against CENPB,0.292
17,GGAACUUUUUCGUCGGUAUTT against RNGTT,-1.55 (active)
18,GGAGCAAAACAGAUCUUGATT against PINX1,0.11
19,GCAUGACCGCUUAUCCCAATT against SLC6A5,-0.204
20,GGACACGGGUGUCAUCCUATT against UBASH3A,-1.1 (active)
21,GGUUUGGAGCGAGAGUGGATT against ASB10,0
22,GGGUUAGUGGAGACCUUUATT against ATPAF1,0.393
23,GACCUGUCACAGAACCAGATT against VASN,0.213
24,GGUAGACUGUCAUCGUGAATT against RAD50,0.266
25,GGAGUUAUCUGGUGACAAUTT against UROS,-0.248
26,CCAUCUAGCUUAUCGAUAUTT against DYRK3,0.358
27,GGGAUCAACUUAGAAGAGATT against POU6F1,0.978
